Epigenetic reg: Quantitative High-Throughput Screen for Regulators of Epigenetic Control | murine LDR cells, GFP reporter derepression, 30 h | Potency, µM (series often up to 53.9 µM), inactives show top-dose GFP activation, actives largely listed as activators | 0.2% of 280,000 active; note: % of control where 0% means no effect; nearly all actives have a fitted effect of over 60% in size
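Reporter derepression read as number of fluorescent GFP-positive objects, 20-120 um in size, counted by laser-scanning cytometer. Mouse LDR line with an epigenetically silenced CMV-GFP locus; compound incubation 30 h, 37 C.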
Vif-APOBEC3G blk: qHTS for Inhibitors of Vif-A3G Interactions: qHTS. DNA dC->dU-editing enzyme APOBEC-3G (Homo sapiens), Q9HC16. HeLa A3G-eYFP + Vif (tagged APOBEC3G with the HIV-1 protein that degrades it), YFP fluorescence, overnight. Potency, µM (doses to about 46.1 µM), for inactives: at the highest dose activity, negative = active, most hits filed as inhibitors. 0.076% of 410,000 active; note: % is set by controls: 0 for no effect and ±100 for the full control effect; nearly all actives have a fitted effect of over 60% in size
Target sequence (Q9HC16 whole entry, looked up): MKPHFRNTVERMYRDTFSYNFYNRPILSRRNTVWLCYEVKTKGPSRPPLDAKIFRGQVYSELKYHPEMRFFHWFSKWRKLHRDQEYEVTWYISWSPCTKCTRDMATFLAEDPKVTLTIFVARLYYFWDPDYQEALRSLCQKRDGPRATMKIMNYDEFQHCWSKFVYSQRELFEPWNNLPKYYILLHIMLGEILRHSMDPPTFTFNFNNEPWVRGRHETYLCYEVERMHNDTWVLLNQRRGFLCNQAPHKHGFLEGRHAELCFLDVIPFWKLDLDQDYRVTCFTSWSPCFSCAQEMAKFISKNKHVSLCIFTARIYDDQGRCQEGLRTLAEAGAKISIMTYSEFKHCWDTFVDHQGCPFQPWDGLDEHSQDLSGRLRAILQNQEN
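HeLa cells stably expressing Vif and C-terminally eYFP-tagged A3G, seeded overnight at 37 deg C, then exposed to compound by pintool overnight at 37 deg C. Rise in yellow fluorescence (Ex 488/Em 500-530, Acumen) marks blocked Vif-driven A3G degradation.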
PINK1 expr mod: A Quantitative High throughput Screen to Identify Chemical Modulators of PINK1 Expression; PINK1 immunofluorescence, high-content cytometry, 24 h; Potency, µM (doses to about 76.6 µM), for inactives: top-dose activation (PINK1 increase), most hits filed as activators; 0.2% of 410,000 active; AID 624263, 2012; active = well fitted activation curve with a large enough effect; inconclusive = small, poorly fitted or top-dose-only effect; cell line not stated here; note: % of control where 0% means no effect; nearly all actives have a fitted effect of over 65% in size
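PINK1 protein, normally rapidly degraded, was detected by immunofluorescence after 24 hour compound treatment of a stable cell line. Titration data (5 concentrations) came from laser-scanning cytometry, with CCCP-treated wells as controls.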
Vif-A3F inh: qHTS for Inhibitors of Vif-A3F Interactions: qHTS. HeLa A3F-eYFP + Vif (tagged APOBEC3F with the HIV-1 protein that degrades it), YFP fluorescence increase. Potency, µM (titrated, usually from 46.1 µM), without a hit: at the highest dose activity, negative = active. 0.2% of 390,000 active; note: % of control where 0% means no effect; nearly all actives have a fitted effect of over 65% in size
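HeLa cells stably expressing Vif plus C-terminally eYFP-tagged A3F were seeded, incubated overnight at 37 deg C, dosed with compound, incubated overnight again at 37 deg C. Yellow fluorescence (Ex 488/Em 500-530) reported blocked Vif-mediated A3F-eYFP degradation.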
Numbers without * were called inactive. Compounds with a hit are over-represented: about 0.51% of the library has one in this group of screens. Unless noted, calls come from the whole dose curve; as a rule, active = well fitted curve in the direction sought with a large enough effect; inconclusive = small, poorly fitted or top-dose-only effect, or another doubt; inactive = no such curve, though single readings can be large; an effect the other way counts as inactive or inconclusive. Potency is the fitted concentration of half-maximal effect.

What do the screens show for `CCN(C(=O)CSc1nc(-c2ccccc2)no1)c1cccc(C)c1`?
Epigenetic reg: -1%; Vif-APOBEC3G blk: -2%; PINK1 expr mod: 13µM*; Vif-A3F inh: 1%

How did CCS(=O)(=O)NCc1c(C)ncc2c1CCN(C(=O)c1ccc(F)cc1)C2 do in these assays?
PINK1 expr mod: -1%

Results for CCOc1ccc2[nH]c3c(=O)n(CCc4ccc(OC)cc4)cnc3c2c1 ?
Epigenetic reg: 25µM*; Vif-APOBEC3G blk: 2%; PINK1 expr mod: 8%; Vif-A3F inh: 4%

How did CCSc1nnc(NC(=O)NC(CC)(C(F)(F)F)C(F)(F)F)s1 do in these assays?
Epigenetic reg: 2%; Vif-APOBEC3G blk: -9%; PINK1 expr mod: 22µM*; Vif-A3F inh: 1%

How did C/C(=N\NC(=O)CCc1ccccc1)C1C(=O)c2ccccc2C1=O do in these assays?
Epigenetic reg: 2%; Vif-APOBEC3G blk: -1%; PINK1 expr mod: 0%; Vif-A3F inh: inconclusive

What do the screens show for `COc1ccc(C2CC(c3ccncc3)=NN2c2ccc(S(N)(=O)=O)cc2)cc1` (stereo unspecified)?
Vif-APOBEC3G blk: inconclusive; PINK1 expr mod: 1%; Vif-A3F inh: 11µM*

Results for CCN(c1ccc(OC)cc1)S(=O)(=O)c1ccc2[nH]c3c(c2c1)CCCCC3 ?
Epigenetic reg: -1%; Vif-APOBEC3G blk: 2%; PINK1 expr mod: 25µM*; Vif-A3F inh: 5%

What do the screens show for `C=CCN1C(=O)/C(=C/c2ccc(O)c(OC)c2)S/C1=N/c1nccs1`?
Epigenetic reg: 2%; Vif-APOBEC3G blk: inconclusive; PINK1 expr mod: -3%; Vif-A3F inh: 32µM*

Results for O=[N+]([O-])c1cc(C(F)(F)F)ccc1NCCc1c[nH]c2ccccc12 ?
Epigenetic reg: inconclusive; Vif-APOBEC3G blk: -14%; PINK1 expr mod: -2%; Vif-A3F inh: 4%

What do the screens show for `c1ccc2c(-c3nc4ccccc4[nH]3)cccc2c1`?
Vif-APOBEC3G blk: 6.3µM*; PINK1 expr mod: 8%; Vif-A3F inh: 0%

What do the screens show for `O=C(CCC(=O)Nc1ccc(F)cc1)N/N=C/c1ccc(O)cc1O`?
Epigenetic reg: 1%; Vif-APOBEC3G blk: -5%; PINK1 expr mod: 1%; Vif-A3F inh: -14%

How did O=C([C@@H]1C[C@@H](Sc2nc3ccccc3[nH]2)CN1Cc1ccc(C(F)(F)F)cc1)N1CCN(c2ccccc2F)CC1 do in these assays?
PINK1 expr mod: 2%

How did CC(=O)c1ccc(NC(=O)CCCN2C(=O)/C(=C/C(C)=C/c3ccccc3)SC2=S)cc1 do in these assays?
Epigenetic reg: 1%; Vif-APOBEC3G blk: -6%; PINK1 expr mod: 22µM*; Vif-A3F inh: -10%

What do the screens show for `CC[N+](C)(C)c1ccc(/C=C/c2ccnc3ccccc23)cc1`?
Vif-APOBEC3G blk: 6%

How did O=C(Cn1cc(S(=O)(=O)Cc2ccccc2F)c2ccccc21)Nc1ccc(F)c(Cl)c1 do in these assays?
Epigenetic reg: -1%; Vif-APOBEC3G blk: -4%; PINK1 expr mod: 35µM*; Vif-A3F inh: 0%

How did COc1ccccc1NC(=O)c1sc2nc(C)c(C(=O)Nc3ccc(C)cc3C)c(-c3ccco3)c2c1N do in these assays?
Epigenetic reg: 8.9µM*; Vif-APOBEC3G blk: -12%; PINK1 expr mod: 4%; Vif-A3F inh: inconclusive

How did OC1(c2cccnc2)CCN(Cc2ccc3c(c2)CN(Cc2cccc(C(F)(F)F)c2)CCO3)CC1 do in these assays?
PINK1 expr mod: -1%

What do the screens show for `c1ccc2[nH]c(-c3ccnc4ccccc34)nc2c1`?
Epigenetic reg: 0%; Vif-APOBEC3G blk: -14%; PINK1 expr mod: 1%; Vif-A3F inh: -4%

Results for Cc1cc(C)n(-c2ccc(C(=O)NCC3Cc4cc(-c5cnccn5)ccc4O3)cc2)n1 (stereo unspecified) ?
PINK1 expr mod: 0%

What do the screens show for `Cc1ccc2c(c1)S/C(=C/c1ccc[n+](C)c1)N2CCO`?
Epigenetic reg: 3%; Vif-APOBEC3G blk: inconclusive; PINK1 expr mod: 4%; Vif-A3F inh: inconclusive

How did CC1Sc2ccc(C(=O)NCc3ccccn3)cc2NC1=O (stereo unspecified) do in these assays?
Vif-APOBEC3G blk: 2%; PINK1 expr mod: -1%; Vif-A3F inh: 13µM*

Results for CCN1C(=O)c2cccc3c(NC(=O)c4ccccc4)ccc1c23 ?
Epigenetic reg: -1%; Vif-APOBEC3G blk: -3%; PINK1 expr mod: 4%; Vif-A3F inh: -1%

How did CC(C)c1ccc(Cn2cnc3c(cnn3C(C)(C)C)c2=O)cc1 do in these assays?
Vif-APOBEC3G blk: 1%

Results for Nc1c(C(=O)Nc2ccc(C(=O)O)cc2)sc2nc3c(cc12)CCCC3 ?
Epigenetic reg: -1%; Vif-APOBEC3G blk: -1%; PINK1 expr mod: 1%; Vif-A3F inh: -2%

Results for CCOC(=O)C1=C(O)/C(=C/c2ccc(-c3ccccc3C(=O)O)o2)SC1=Nc1ccc(C)cc1 ?
Epigenetic reg: 4%; Vif-APOBEC3G blk: -10%; PINK1 expr mod: 0%; Vif-A3F inh: inconclusive

How did CN(C)c1ccc2nc3c(=O)[nH]c(=O)nc-3n(CC(O)C(O)C(O)CO)c2c1 (stereo unspecified) do in these assays?
Vif-APOBEC3G blk: 2%; PINK1 expr mod: 3%; Vif-A3F inh: 8.9µM*

Results for Cc1ccc(NC(=O)/C=C/c2ccc([N+](=O)[O-])s2)c(C)c1 ?
Epigenetic reg: -1%; Vif-APOBEC3G blk: inconclusive; PINK1 expr mod: inconclusive; Vif-A3F inh: 10µM*

What do the screens show for `CC(=O)c1cc(NC(=O)c2ccc(C)cc2)c(=O)oc1/C=C/N(C)C`?
Epigenetic reg: 6%; Vif-APOBEC3G blk: 13µM*; PINK1 expr mod: 12%; Vif-A3F inh: 13µM*

How did COc1ccc(Nc2oc(/C=C/c3cccc(OC)c3)nc2C#N)cc1 do in these assays?
Epigenetic reg: 10%; Vif-APOBEC3G blk: -8%; PINK1 expr mod: inconclusive; Vif-A3F inh: -23%

Results for CCC(C)N1C(=O)/C(=C/c2c(NCCCOC(C)C)nc3c(C)cccn3c2=O)SC1=S (stereo unspecified) ?
Epigenetic reg: 3.2µM*; Vif-APOBEC3G blk: inconclusive; PINK1 expr mod: 11%; Vif-A3F inh: inactive

Results for Cc1ncc2c(c1CNS(=O)(=O)N(C)C)CCN(C(=O)/C=C/c1ccccc1Cl)C2 ?
PINK1 expr mod: 0%

Results for CC(C)[C@H](NC(=O)OC(C)(C)C)c1nnc(S(=O)(=O)Cc2c(F)cccc2Cl)o1 ?
Epigenetic reg: inconclusive; Vif-APOBEC3G blk: -1%; PINK1 expr mod: 6.3µM*; Vif-A3F inh: 1%

What do the screens show for `FC(F)(F)c1cccc(NC(=S)NC2CCCC2)c1`?
Epigenetic reg: 0%; Vif-APOBEC3G blk: -11%; PINK1 expr mod: inconclusive; Vif-A3F inh: 2%

What do the screens show for `Cn1nnnc1SCCNCc1cc(Br)ccc1OCc1ccccc1Cl`?
Epigenetic reg: 1%; Vif-APOBEC3G blk: -15%; PINK1 expr mod: 19%; Vif-A3F inh: 13µM*

How did COc1ccc(S(=O)(=O)N2CCC(c3nc4ccccc4s3)CC2)cc1OC do in these assays?
Epigenetic reg: -1%; Vif-APOBEC3G blk: 5%; PINK1 expr mod: 3%; Vif-A3F inh: 0%

Compound activity: PubChem BioAssay, National Center for Advancing Translational Sciences (NCATS)
